An excerpt weighted towards active compounds, which were near 12% of everything screened.
PI5P4K alpha inh = blocks human PI5P4K alpha kinase activity | max response, % | 330,000 compounds, 1.2% hits | PI5P4Kalpha enzyme, ADP-Glo luminescence, 60 min; stronger effect = lower value | P48426; active = max response of -50% or lower; inconclusive = between -30% and -50%; inactive = -30% or higher; also: value at the top dose of about 77 µM; % is scaled to controls: 0 for no effect and ±100 for the full control effect
Target sequence (P48426 whole entry, looked up): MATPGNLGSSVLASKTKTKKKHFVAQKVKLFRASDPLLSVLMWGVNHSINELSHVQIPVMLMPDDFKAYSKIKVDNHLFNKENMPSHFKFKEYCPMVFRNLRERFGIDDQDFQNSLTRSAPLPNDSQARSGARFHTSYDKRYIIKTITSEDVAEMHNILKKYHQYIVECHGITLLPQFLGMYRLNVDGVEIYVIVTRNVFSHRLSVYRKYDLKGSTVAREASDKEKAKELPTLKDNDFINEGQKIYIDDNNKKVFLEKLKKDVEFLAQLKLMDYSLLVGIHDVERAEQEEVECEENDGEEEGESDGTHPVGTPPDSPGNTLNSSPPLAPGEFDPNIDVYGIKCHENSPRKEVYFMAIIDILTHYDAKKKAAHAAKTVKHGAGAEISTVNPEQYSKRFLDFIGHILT
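Luminescence from ADP-Glo served as readout of PI5P4Kalpha activity in a qHTS format. Reaction: enzyme, substrate, compound, ATP at 5 microM final, 60 min at RT.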
G9a block = G9a (human) methyltransferase inhibition | G9a H3K9 monomethylation, AlphaScreen, 2 h | Potency, µM (top dose mostly 102 µM), inactives show at the top dose activity, negative = inhibition, hits mostly inhibitors | 350,000 compounds, 8.8% hits; also: potency is read from the fitted curve at half-maximal effect; % is scaled to controls: 0 for no effect and ±100 for the full control effect; nearly all actives have a fitted effect of over 75% in size
Target sequence (Q96KQ7 913-1193 limits assumed): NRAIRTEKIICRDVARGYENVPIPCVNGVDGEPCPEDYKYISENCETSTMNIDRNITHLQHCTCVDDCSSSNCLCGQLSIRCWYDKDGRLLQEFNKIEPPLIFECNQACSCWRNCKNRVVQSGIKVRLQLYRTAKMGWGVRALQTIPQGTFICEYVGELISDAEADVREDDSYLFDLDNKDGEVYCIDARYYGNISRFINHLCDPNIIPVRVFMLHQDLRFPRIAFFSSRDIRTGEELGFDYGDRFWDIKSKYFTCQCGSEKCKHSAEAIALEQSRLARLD
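Signal arises when biotinylated H3K9 peptide, once monomethylated, bridges streptavidin donor and antibody-captured acceptor beads. Enzyme at 20 nM was preincubated 15 min with test compounds; peptide 500 nM and SAM 20 uM then reacted for 2 h.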
BAZ2B block = BAZ2B (human) inhibition; Q9UIF8; AlphaScreen BAZ2B-H3K14Ac peptide displacement; Potency, µM (titrated, usually from 114 µM), for inactives: at the top dose activity change, negative = inhibition, hits mostly inhibitors; 360,000 compounds, 4.4% hits; AID 504333; also: potency is read from the fitted curve at half-maximal effect; % is scaled to controls: 0 for no effect and ±100 for the full control effect; nearly all actives have a fitted effect of over 60% in size
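BAZ2B (50 nM) with biotin-H3(5-23)K14Ac peptide (50 nM) in PBS pH 7.4, 0.01% Tween-20, preformed 30 min, then compound 30 min at room temperature; top concentration 110uM. AlphaScreen streptavidin donor/nickel chelate acceptor beads (10 ug/mL final), 20 min dark, signal read.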
HP1b binding inh = HP1-beta chromodomain-methylated histone interaction inhibition. AlphaScreen HP1-beta / biotin-H3K9me3 peptide binding. P83916. Potency, µM (doses to about 114 µM), for the others: at the top dose activity change, negative = inhibition, hits mostly inhibitors. AID 540317. 390,000 compounds, 0.56% hits; also: potency is read from the fitted curve at half-maximal effect; nearly all actives have a fitted effect of over 70% in size
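HP1-beta protein (50 nM final) preincubated 30 min at room temperature with biotinylated H3(1-18)K9me3 peptide (50 nM) in PBS pH 7.4, 0.01% Tween-20, then compound added for 30 min. AlphaScreen streptavidin donor/nickel chelate acceptor beads (10 ug/mL final), 30 min dark, luminescence read.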
PLK1 PBD inh = inhibitors of human PLK1 polo-box domain binding. P53350. Plk1 PBD binding of FITC phosphopeptide, fluorescence polarization. Potency, µM, without a hit: max response, negative = inhibition, hits mostly inhibitors. 360,000 compounds, 2.8% hits; also: potency is read from the fitted curve at half-maximal effect; series mostly up to about 57 µM; % is scaled to controls: 0 for no effect and ±100 for the full control effect; nearly all actives have a fitted effect of over 65% in size
JMJD2A Tudor = inhibitors of human JMJD2A Tudor domain; O75164; AlphaScreen JMJD2A-Tudor / H3K4me3 peptide binding; Potency, µM (highest dose often 114 µM), for the others: at the top dose activity change, negative = inhibition, most hits filed as inhibitors; 390,000 compounds, 4.4% hits; also: potency is read from the fitted curve at half-maximal effect; % is scaled to controls: 0 for no effect and ±100 for the full control effect; nearly all actives have a fitted effect of over 50% in size
An asterisk follows results filed as active; ? = inconclusive; nt = no result shown; ! = repeats disagree; [ ] = dose if it differs, or a comment. Unless noted, calls follow the shape of the dose curve; as a rule, active = well fitted curve in the direction sought with a large enough effect; inconclusive = small, poorly fitted or top-dose-only effect, or another doubt; inactive = no such curve, though single readings can be large; an effect the other way counts as inactive or inconclusive.

SMILES | PI5P4K alpha inh | G9a block | BAZ2B block | HP1b binding inh | PLK1 PBD inh | JMJD2A Tudor
C#CCOCCOCCOCCNc1nc(N2CCOCC2)nc(N2CCN(C(=O)[C@H](CCC(=O)O)n3cc([C@@H](N)CCCCN)nn3)CC2)n1 | 5 | nt | nt | 37% | -4% | -19%
CCN(CC)C(=O)Cn1c(=O)n(CCCCCC(=O)NCc2ccc(C)cc2)c(=O)c2sccc21 | nt | 6%[59 µM] | 0% | 33% | nt | 3%
CCN(CC)CCCNC(=O)C(=O)Nc1ccc2nc3n(c(=O)c2c1)CCCCC3 | nt | -8%[59 µM] | -18% | 40% | nt | 8%
O=C(c1ccc(COc2ccccc2Cl)o1)N1CCCC1 | -4 | -16%[12.7 µM] | 5% | 54% | -6% | 6%
CC1Cc2cc(S(=O)(=O)NCCC(=O)NCc3ccc(F)cc3)ccc2N1C(=O)C1CC1 (stereo unspecified) | 1 | 19%[59 µM] | -6% | 24% | 17% | 4%
CN(C)Cc1nc2ccccc2c(=O)n1Cc1nc(-c2cc3ccccc3o2)cs1 | -2 | ? | ? | -14% | 19µM* | 50µM*
CCCC(=O)N(Cc1cc(=O)[nH]c2ccccc12)c1ccccc1C | -16 | 35µM* | 0% | 1% | 5% | ?
CC(=O)Nc1ccc(NC(=O)c2ncoc2-c2ccco2)cc1 | nt | 13%[59 µM] | -23% | 16% | nt | -13%
CCOc1ccc(/C=N/OCC(=O)NCc2ccco2)cc1 | -23 | -5% | -18% | -27% | 15µM* | ?
O=C(c1coc(=O)c(Br)c1)N1CCOCC1 | ? | ? | 50µM* | ? | ? | ?
COc1ccc(C(=O)NC(=S)N2CCNC(=O)C2)cc1Br | -17 | nt | ? | -16% | ? | 35µM*
COc1cccc(Nc2ncc3nc(-c4cn(C)c5ccccc45)c(=O)n(CCC#N)c3n2)c1 | nt | 4%[0.501 µM] | nt | nt | nt | nt
Cc1sc2nc(C(C)Sc3n[nH]c(N)n3)[nH]c(=O)c2c1C (stereo unspecified) | nt | 25µM* | -5% | nt | nt | nt
CCN(C(=O)COC(=O)c1ccccc1Oc1ccccc1)c1c(N)n(Cc2ccccc2)c(=O)[nH]c1=O | 8 | nt | nt | 17% | -10% | 4%
Cc1cc(C)cc(N(CC(=O)N2CCN(c3ccccc3)CC2)S(=O)(=O)c2c(C)noc2C)c1 | 1 | ? | -11% | 1% | 24µM* | ?
CC(=O)N1N=C(c2ccco2)CC1c1ccco1 (stereo unspecified) | 3 | 16%[59 µM] | 1% | 32% | 5% | -8%
CC1CCCC(C)N1C(=O)COC(=O)CCc1nc2ccccc2c(=O)[nH]1 (stereo unspecified) | 0 | ? | 7% | 27% | -3% | 12%
O=C(Nc1cc(Cl)ccc1-n1cncn1)c1cccs1 | 0 | 45µM* | 7% | 19% | -6% | -13%
CSc1ccc2c(c1)C(N1CCN(C)CC1)Cc1ccccc1S2 (stereo unspecified) | 26 | 18µM*! | ? | -33% | -20% | 63µM*
CC1(C)N=C(N)NC(Nc2cccc(Br)c2)=N1 | 1 | -15% | 0% | 37% | -3% | -3%
COc1cc(S(=O)(=O)NCc2ccccc2)ccc1-n1cnnn1 | -8 | 19% | 2% | 34% | 5% | 4%
CNc1nc(NN)nc(Nc2ccccc2)n1 | -5 | -8%[0.501 µM] | 28µM* | 41% | -6% | 25µM*
O=C(O)c1cnc2[nH]c3ccccc3n2c1=O | -2 | 50µM* | -35% | 0% | -14% | ?
CCC(C)NC(=O)CCn1c(=O)c2cccn2c2ccc(F)cc21 (stereo unspecified) | -5 | 6% | 5% | 12% | 1% | -12%
N#C/C(=C\c1cccs1)C(=O)NCc1ccccc1 | -25 | 23%[59 µM] | 3% | 11% | 3.4µM* | 40µM*
SMILES | PI5P4K alpha inh | G9a block | BAZ2B block | HP1b binding inh | PLK1 PBD inh | JMJD2A Tudor
Cc1ccc(NC(=O)CN2CCCC2c2cccn2C)c(Br)c1 (stereo unspecified) | 18 | nt | nt | ? | 3% | -33%
CCOc1cc(N2CCOCC2)c(OCC)cc1NC(=O)CSc1ncccn1 | -17 | 40µM* | -27% | -25% | ? | -18%
Cc1cc(Cl)ccc1OCC(=O)OCC(=O)N(CC(C)C)c1c(N)n(Cc2ccccc2)c(=O)[nH]c1=O | -1 | -10% | -26% | 19% | -4% | -13%
Clc1ccc(C2=NN(c3ccccc3)C(c3ccco3)C2)cc1 (stereo unspecified) | 6 | nt | 14% | 379% | -3% | 248%
Cc1ccc(NC(=S)NNC(=S)Nc2ccc(C)cc2C)cc1 | -25 | -28% | -19% | ? | 11µM* | ?
O=[N+]([O-])c1ccccc1/C=N/N1CCN(c2ccccn2)CC1 | 8 | ? | 13µM* | -11% | -10% | ?
Cc1csc2nc(CN3CCN(CC(=O)N(C)C)CC3)cc(=O)n12 | 2 | 45µM* | 8% | 41% | 0% | 1%
CCn1c(SCC(N)=O)nc2sc3c(c2c1=O)CCCC3 | 5 | 45µM* | -6% | 38% | -8% | -9%
CCCCc1ccc(NC(=O)Cn2nnc3sc4c(c3c2=O)CCC(C)C4)cc1 (stereo unspecified) | nt | 1%[59 µM] | -8% | 24% | nt | -18%
CC1(C)Cc2c(sc3c2c(=N)n(Cc2ccco2)c(=O)n3Cc2ccccc2)CO1 | -5 | ? | 79µM* | -7% | ? | -8%[11.4 µM]
CC[N+]1(C)CC2CCC(C)(C1)C2(C)C (stereo unspecified) | 0 | ? | -2% | -8% | -11% | 32µM*
CSc1ccc(CN2CCSCC2)cc1 | -6 | 13µM* | 79µM* | ? | 8% | 13µM*
O=[N+]([O-])c1ccc(-c2n(-c3ccccn3)c3ccccc3[n+]2-c2ccccn2)cc1 | 2 | 50µM* | ? | 3% | -18% | ?
Cc1ccccc1C(=O)NC(CC(C)C)C(=O)N1CCN(c2ccccc2)CC1 (stereo unspecified) | 1 | 5% | 3% | 10% | 1% | -10%
O=C(Nc1ccc(Cl)c(S(=O)(=O)N2CCOCC2)c1)C1=NN(c2ccccc2)C(=O)CC1 | -12 | nt | nt | 7% | -1% | -29%
S=C(Nc1ccccc1)Nc1ccc(Br)cc1 | -5 | nt | -2% | 21% | -22% | -14%
O=C(CSc1ccsc1[N+](=O)[O-])NCc1ccco1 | -71* | -46% | -38% | -7% | ? | ?
CC1CCN(S(=O)(=O)c2ccc3c(c2)c(=O)c(C(=O)NCCc2ccccc2)cn3C)CC1 | nt | 7%[59 µM] | nt | 22% | nt | -7%
O=C1OC(c2ccccc2)/C(=C(/O)c2ccccc2)C1=O (stereo unspecified) | -9 | -8%[12.7 µM] | 0% | 0% | -3% | 35µM*
CCNC(=S)N1CCN(c2nc(-c3ccc(F)cc3)cs2)CC1 | 14 | 22% | -34% | 1% | -20% | -27%
O=C(C1CCCN(S(=O)(=O)c2cccs2)C1)N1CCN(c2ccccc2F)CC1 (stereo unspecified) | nt | -13%[59 µM] | -15% | 21% | nt | -13%
CC(C)(C)C1CCc2c(sc(NC(=O)CSc3ncn[nH]3)c2C#N)C1 (stereo unspecified) | nt | 25µM* | -4% | -29% | 19µM* | -15%
COc1ccccc1OCC(=O)Nc1ccccn1 | nt | 20µM* | 4% | 31% | -1% | -7%
COc1ccc(CSCCN)cc1Cl | nt | -25%[12.7 µM] | -19% | 3% | -10% | -8%
